# Laboratory results reported in PubChem BioAssay AID1440 (NMMLSC, 2008).
# The campaign covered roughly 220,000 compounds. Fewer than 10 were called active. Not shown: some 92% with an inconclusive outcome. The rule behind the calls is not given here. A selection follows.
# Molecular target: Guanine nucleotide-binding protein G(o) subunit alpha (Homo sapiens) + Regulator of G-protein signaling 19 (Homo sapiens) (UniProt P09471+P49795)
# Assay: regulators of RGS19 binding to Galphao, biochemical, multiplexed bead flow cytometry (AID 1440);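 note: fluorescent Galpha o activated by aluminum fluoride binding bead-coupled RGS19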
# Settings: at 10 µM
# Guanine nucleotide-binding protein G(o) subunit alpha (Homo sapiens) + Regulator of G-protein signaling 19 (Homo sapiens), sequence (P09471 whole entry, looked up): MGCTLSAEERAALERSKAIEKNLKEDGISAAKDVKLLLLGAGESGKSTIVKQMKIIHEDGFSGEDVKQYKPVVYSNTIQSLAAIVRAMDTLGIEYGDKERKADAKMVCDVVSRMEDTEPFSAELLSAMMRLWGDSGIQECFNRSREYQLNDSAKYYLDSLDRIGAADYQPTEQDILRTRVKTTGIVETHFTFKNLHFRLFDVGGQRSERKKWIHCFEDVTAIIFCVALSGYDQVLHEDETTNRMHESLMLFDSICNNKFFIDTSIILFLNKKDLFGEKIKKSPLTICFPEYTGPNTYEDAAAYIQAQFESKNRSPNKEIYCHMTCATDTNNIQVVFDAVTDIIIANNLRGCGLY
# Guanine nucleotide-binding protein G(o) subunit alpha (Homo sapiens) + Regulator of G-protein signaling 19 (Homo sapiens), sequence (P49795 whole entry, looked up): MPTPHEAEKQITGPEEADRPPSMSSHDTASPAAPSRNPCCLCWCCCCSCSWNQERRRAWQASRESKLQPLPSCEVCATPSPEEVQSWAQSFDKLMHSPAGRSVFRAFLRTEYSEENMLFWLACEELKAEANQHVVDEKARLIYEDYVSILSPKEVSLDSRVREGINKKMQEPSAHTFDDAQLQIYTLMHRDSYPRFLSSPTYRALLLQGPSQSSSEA
row,SMILES,binding response (% of control) [%]
1,O=C(c1ccccc1)N1CCCCCC1,58.2
2,O=C(NC1CCCC1)C1CCC(CNS(=O)(=O)c2cccs2)CC1 (stereo unspecified),88.8
3,CCOC(=O)c1ccc(N2CN=C3SCC(=O)N3C2)cc1,94.6
4,COc1ccc(-c2[nH]nc3c2C(c2ccsc2)C(C#N)=C(N)O3)cc1 (stereo unspecified),80.2
5,COc1ccccc1NC(=O)CSc1nnc(C2CCCCC2)n1C,50.3
6,CC/C(Cc1ccccc1)=N/NC(=O)c1cccc(Br)c1,130
7,COC(=O)c1c(CSc2cccc(C)c2)noc1C(=O)NCc1ccco1,102
8,CC(C)COCC1CC2(CC(C)C(=O)CC2=O)C(=O)O1 (stereo unspecified),56.6
9,CCc1nnc(NC(=O)COC(=O)CN2C(=O)c3ccccc3C2=O)s1,62.2
10,COCCn1c(SCC(=O)c2ccc3c(c2)OCCO3)nnc1C(C)C,59.5
11,Cc1onc(-c2c(Cl)cccc2Cl)c1C(=O)Nn1cnnc1,102
12,CCc1ncc(C(=O)c2ccc(OC)cc2)n1C,108
13,O=C(CN1CCCCCC1=O)OCc1ncc(-c2ccccc2)o1,96.5
14,O=C1Nc2ccccc2/C1=C\c1cccn1-c1ccc(OC(F)(F)F)cc1,63.3
15,Cc1ccc(C(=O)CSc2nc(N)cc(=O)[nH]2)cc1,64.8
16,C/C(=N\NC(=O)CSc1nc2nc(C)cc(C)n2n1)c1ccccc1,96.1
17,O=C(NCCCCC(NC(=O)c1ccc([N+](=O)[O-])cc1)C(=O)O)c1ccc([N+](=O)[O-])cc1 (stereo unspecified),95.5
18,CCOC(=O)Cn1nc(/C=C/c2ccc(C)cc2)ccc1=O,-18.6
19,COC(=O)c1sccc1-c1ccc(C(=O)Nc2ccccc2)o1,122

row,SMILES,binding response (% of control) [%]
1,Cc1ccc(-c2cc(C(=O)OCC(=O)Nc3cc(C)on3)c3ccccc3n2)c(C)c1,81.7
2,O=C(CSc1nc2ccccc2c(=O)n1CC1CCCO1)NCC1CCCO1 (stereo unspecified),94.2
3,COC(=O)C(NC(=O)Nc1ccccc1OC)C(C)C (stereo unspecified),93.4
4,CCOC(=O)C1=C(C)NC2=C(C(=O)c3ccccc32)C1c1cccnc1 (stereo unspecified),104
5,CC(=O)Nc1ccc(OCC=C(Cl)Cl)cc1,82.1
6,O=C(NCc1ccccc1)c1ccccc1OCC(=O)N1CCCCC1,38.1
7,NC(=S)N/N=C1\CCSc2ccc(Cl)cc21,69
8,Cc1ccc(S(=O)(=O)c2c(N)n(Cc3ccco3)c3nc4ccccc4nc23)cc1C,92.1
9,Cc1ccc(C(=O)NNC(=O)C2CCN(Cc3ccccc3)CC2)cc1,96.2
10,CC1(C)C2CCC1(CS(=O)(=O)NCc1ccc(C(=O)O)cc1)C(=O)C2 (stereo unspecified),107
11,C[C@H](NS(=O)(=O)c1ccccc1F)C(=O)OCC(=O)N1CCc2ccccc21,106
12,CC(=O)c1cc2c(cc1NS(=O)(=O)c1ccccc1)OCO2,94.9
13,Clc1ccc(Cc2noc(CN3CCN(c4ccccc4)CC3)n2)c(Cl)c1,-14.4
14,CC1(C)Cc2c(c(N3CCOCC3)nc3snc(N)c23)CO1,20.9
15,O=S1(=O)C=CC(N2CCOCC2)C1 (stereo unspecified),162
16,CCC(=O)NCCc1cc2cc(C)c(C)cc2[nH]c1=O,96.3
17,Cc1noc(C)c1C(=O)Nc1cccnc1,77.2
18,Cc1ccc(S(=O)(=O)N2CCSC2)cc1C,113
19,COC(=O)Cc1c(C)nc2nc(-c3ccc(Cl)cc3)[nH]n2c1=O,112

row,SMILES,binding response (% of control) [%]
1,CC(C)(C#N)NC(=O)c1ccco1,87.8
2,Cc1cc2cc(CN(Cc3ccco3)C(=O)NCc3ccccc3)c(=O)[nH]c2cc1C,98.1
3,COc1ccc(-c2nc(-c3ccccc3)nc(N3CCN(C)CC3)c2C#N)cc1,114
4,O=S1(=O)CCN2C(Cc3ccc(SC(F)F)cc3)=CSC2=N1,121
5,Cc1ccc(Cl)c(NC(=O)COC(=O)c2ccccc2C(=O)c2ccc(Cl)c([N+](=O)[O-])c2)c1Cl,115
6,CCCCN1c2ccccc2N(CCCO)c2cc(C)nnc21,99
7,O=C(NCC(c1cccnc1)N1CCN(c2ccc(F)cc2)CC1)C1CCCCC1 (stereo unspecified),104
8,CC12CC(c3ccccc3O1)N(C(=O)c1ccco1)C(=O)N2c1ccccc1 (stereo unspecified),95.1
9,Cn1cnnc1SCC(=O)N1N=C2/C(=C/c3ccco3)CCCC2C1c1ccco1 (stereo unspecified),61.5
10,CC(NS(=O)(=O)c1cccc(Cl)c1)C(=O)Nc1ccc(-c2nc3ccccc3s2)cc1 (stereo unspecified),115
11,Cc1nn(Cc2ccc(Cl)cc2)c(C)c1N,8.58
12,CC(C)SCCCCOc1ccc2ccccc2c1,88.9
13,CCOC(=O)c1nnn(-c2nc(N3CCCC3)nc(N3CCCC3)n2)c1-c1ccccc1,112
14,CN(C)S(=O)(=O)c1ccc(C(=O)Nc2nnc(SCc3ccccc3)s2)cc1,-32.2
15,Cc1cc(C)n(C2CCCCC2OC(=O)c2ccccc2)n1 (stereo unspecified),110
16,CC1CN(S(=O)(=O)c2cccc(-c3cn4ccccc4n3)c2)CC(C)O1 (stereo unspecified),105
17,O=C(CSc1nnc(COc2ccc(Cl)cc2)o1)N1c2ccccc2CCc2ccccc21,98.2
18,COc1ccc(Cc2nc3ccc(S(N)(=O)=O)cc3[nH]2)cc1OC,56.5
